The values that follow come from ChEMBL document CHEMBL2218924, “A broad activity screen in support of a chemogenomic map for kinase signalling research and drug discovery” (Biochem J, 2013).

Molecules are shown by their SMILES.

Assay [1] concerns the target Mast/stem cell growth factor receptor Kit (Homo sapiens) (UniProt P10721). As to conditions: at 1 µM.
Assay [2] shares this target. Conditions: at 10 µM.
In assay [3] the target is Proto-oncogene tyrosine-protein kinase Src (Homo sapiens) (UniProt P12931). As to conditions: at 1 µM.
Sequence of Proto-oncogene tyrosine-protein kinase Src (Homo sapiens) (P12931 2-536 limits assumed): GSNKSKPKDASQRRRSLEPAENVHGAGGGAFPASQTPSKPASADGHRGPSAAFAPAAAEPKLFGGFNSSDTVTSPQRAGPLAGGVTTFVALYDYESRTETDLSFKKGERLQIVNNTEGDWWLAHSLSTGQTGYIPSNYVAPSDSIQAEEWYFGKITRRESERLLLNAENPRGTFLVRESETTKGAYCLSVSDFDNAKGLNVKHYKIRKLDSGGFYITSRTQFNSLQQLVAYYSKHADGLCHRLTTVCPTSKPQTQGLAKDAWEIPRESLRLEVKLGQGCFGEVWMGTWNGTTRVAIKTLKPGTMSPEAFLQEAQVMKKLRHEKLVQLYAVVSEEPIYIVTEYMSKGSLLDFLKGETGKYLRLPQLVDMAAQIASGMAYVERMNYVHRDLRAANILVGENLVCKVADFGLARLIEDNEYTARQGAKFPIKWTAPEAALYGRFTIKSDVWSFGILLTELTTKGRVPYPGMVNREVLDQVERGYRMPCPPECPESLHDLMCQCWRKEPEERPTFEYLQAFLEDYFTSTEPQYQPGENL
Assay [4] has the same target. Conditions: at 10 µM.
Assay [5] deals with Serine/threonine-protein kinase mTOR (Homo sapiens) (UniProt P42345). As to conditions: at 1 µM.
Assay [6] shares this target. Conditions: at 10 µM.
For assay [7] the target is unchanged. Conditions: at 1 µM. The source holds these as a separate data set.
The target is the same in assay [8]. As to conditions: at 10 µM. This is another data set of the same source.
For assay [9], the target named is Ribosomal protein S6 kinase beta-1 (Homo sapiens) (UniProt P23443). As to conditions: at 1 µM.
Sequence of Ribosomal protein S6 kinase beta-1 (Homo sapiens) (P23443 whole entry, looked up): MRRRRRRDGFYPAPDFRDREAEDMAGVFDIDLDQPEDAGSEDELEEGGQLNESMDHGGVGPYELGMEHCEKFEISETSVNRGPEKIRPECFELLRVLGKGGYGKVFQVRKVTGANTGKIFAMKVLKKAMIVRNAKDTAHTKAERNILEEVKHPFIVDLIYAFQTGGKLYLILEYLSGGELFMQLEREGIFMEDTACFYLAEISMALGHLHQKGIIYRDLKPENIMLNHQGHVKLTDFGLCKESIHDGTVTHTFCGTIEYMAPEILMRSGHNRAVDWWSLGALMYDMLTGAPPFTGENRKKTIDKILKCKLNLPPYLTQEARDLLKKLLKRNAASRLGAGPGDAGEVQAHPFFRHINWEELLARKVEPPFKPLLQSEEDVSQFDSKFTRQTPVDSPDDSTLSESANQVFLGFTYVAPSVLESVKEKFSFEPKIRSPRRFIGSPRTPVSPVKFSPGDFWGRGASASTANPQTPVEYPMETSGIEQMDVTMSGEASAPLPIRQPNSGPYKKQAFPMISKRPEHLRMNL
The target is the same in assay [10]. Conditions: at 10 µM.
Assay [11] addresses Serine/threonine-protein kinase Nek6 (Homo sapiens) (UniProt Q9HC98). As to conditions: at 1 µM.
Assay [12] has the same target. As to conditions: at 10 µM.
The target of assay [13] is Serine/threonine-protein kinase Nek7 (Homo sapiens) (UniProt Q8TDX7). As to conditions: at 1 µM.
Sequence of Serine/threonine-protein kinase Nek7 (Homo sapiens) (Q8TDX7 whole entry, looked up): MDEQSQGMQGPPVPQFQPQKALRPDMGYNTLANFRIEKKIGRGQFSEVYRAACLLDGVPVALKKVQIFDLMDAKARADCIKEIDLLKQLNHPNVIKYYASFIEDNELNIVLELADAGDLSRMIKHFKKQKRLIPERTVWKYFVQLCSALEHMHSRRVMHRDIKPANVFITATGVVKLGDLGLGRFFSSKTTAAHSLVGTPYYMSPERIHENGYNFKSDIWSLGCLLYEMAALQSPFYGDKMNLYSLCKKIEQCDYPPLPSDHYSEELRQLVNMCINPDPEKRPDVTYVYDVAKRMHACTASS
For assay [14] the target is unchanged. As to conditions: at 10 µM.
Assay [15] deals with T1, Serine/threonine-protein kinase NLK (Homo sapiens) (UniProt Q9UBE8).
T1 sequence (whole entry): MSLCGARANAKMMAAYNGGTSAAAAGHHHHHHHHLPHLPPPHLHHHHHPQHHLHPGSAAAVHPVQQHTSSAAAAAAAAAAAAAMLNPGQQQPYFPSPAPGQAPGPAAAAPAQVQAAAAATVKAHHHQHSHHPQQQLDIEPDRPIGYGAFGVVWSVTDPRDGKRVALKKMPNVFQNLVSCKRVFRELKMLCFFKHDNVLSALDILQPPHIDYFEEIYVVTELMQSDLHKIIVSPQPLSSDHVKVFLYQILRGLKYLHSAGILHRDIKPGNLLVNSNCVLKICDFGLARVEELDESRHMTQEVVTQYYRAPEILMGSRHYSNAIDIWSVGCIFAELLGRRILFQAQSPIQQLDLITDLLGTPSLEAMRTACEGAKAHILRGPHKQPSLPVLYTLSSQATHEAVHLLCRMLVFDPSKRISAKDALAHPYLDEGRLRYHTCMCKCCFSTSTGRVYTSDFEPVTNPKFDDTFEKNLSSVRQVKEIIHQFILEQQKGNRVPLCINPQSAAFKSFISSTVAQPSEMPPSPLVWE
Conditions: at 1 µM.

The target of assay [16] is T1, Serine/threonine-protein kinase NLK (Homo sapiens). Conditions: at 10 µM.
The target of assay [17] is Serine/threonine-protein kinase PAK 2 (Homo sapiens) (UniProt Q13177). As to conditions: at 1 µM.
Sequence of Serine/threonine-protein kinase PAK 2 (Homo sapiens) (Q13177 whole entry): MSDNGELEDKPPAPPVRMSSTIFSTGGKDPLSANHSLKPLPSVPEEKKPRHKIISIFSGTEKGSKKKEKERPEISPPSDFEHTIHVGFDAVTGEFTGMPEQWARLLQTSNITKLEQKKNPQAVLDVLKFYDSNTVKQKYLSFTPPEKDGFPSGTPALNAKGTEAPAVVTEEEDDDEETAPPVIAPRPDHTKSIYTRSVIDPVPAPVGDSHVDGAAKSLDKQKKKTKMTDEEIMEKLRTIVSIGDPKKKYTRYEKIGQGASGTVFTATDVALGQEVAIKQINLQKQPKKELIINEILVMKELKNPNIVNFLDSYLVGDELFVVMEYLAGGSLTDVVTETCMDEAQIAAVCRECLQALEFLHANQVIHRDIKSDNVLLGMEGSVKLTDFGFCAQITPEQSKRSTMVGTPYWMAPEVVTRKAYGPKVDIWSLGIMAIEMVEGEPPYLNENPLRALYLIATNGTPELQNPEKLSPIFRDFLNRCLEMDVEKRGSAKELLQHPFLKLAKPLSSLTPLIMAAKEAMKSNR
Assay [18] has the same target. Conditions: at 10 µM.
Assay [19] addresses T2, Eukaryotic elongation factor 2 kinase (Homo sapiens) (UniProt O00418).
T2 sequence (whole entry): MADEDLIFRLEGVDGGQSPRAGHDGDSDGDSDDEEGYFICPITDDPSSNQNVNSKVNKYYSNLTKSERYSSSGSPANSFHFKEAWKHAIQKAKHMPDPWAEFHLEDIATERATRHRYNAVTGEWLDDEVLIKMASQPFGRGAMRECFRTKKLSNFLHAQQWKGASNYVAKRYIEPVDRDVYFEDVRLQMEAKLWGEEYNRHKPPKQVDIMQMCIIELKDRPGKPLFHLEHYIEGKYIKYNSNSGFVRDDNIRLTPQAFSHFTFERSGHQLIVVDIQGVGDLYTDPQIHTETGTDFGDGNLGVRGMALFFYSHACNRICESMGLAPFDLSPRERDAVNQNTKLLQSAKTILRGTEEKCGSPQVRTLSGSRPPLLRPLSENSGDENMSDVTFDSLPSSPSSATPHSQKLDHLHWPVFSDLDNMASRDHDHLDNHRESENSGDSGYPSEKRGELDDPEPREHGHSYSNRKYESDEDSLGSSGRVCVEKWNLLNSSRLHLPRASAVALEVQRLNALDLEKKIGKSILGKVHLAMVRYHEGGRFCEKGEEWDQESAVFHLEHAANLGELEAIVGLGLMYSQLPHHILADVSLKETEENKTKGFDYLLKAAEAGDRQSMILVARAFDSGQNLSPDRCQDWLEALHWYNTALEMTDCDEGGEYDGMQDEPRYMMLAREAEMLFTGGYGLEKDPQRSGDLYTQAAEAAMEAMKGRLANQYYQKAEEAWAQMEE
Conditions: at 1 µM.

In assay [20] the target is T2, Eukaryotic elongation factor 2 kinase (Homo sapiens). Conditions: at 10 µM.

Sequence of Serine/threonine-protein kinase Nek6 (Homo sapiens) (Q9HC98 whole entry): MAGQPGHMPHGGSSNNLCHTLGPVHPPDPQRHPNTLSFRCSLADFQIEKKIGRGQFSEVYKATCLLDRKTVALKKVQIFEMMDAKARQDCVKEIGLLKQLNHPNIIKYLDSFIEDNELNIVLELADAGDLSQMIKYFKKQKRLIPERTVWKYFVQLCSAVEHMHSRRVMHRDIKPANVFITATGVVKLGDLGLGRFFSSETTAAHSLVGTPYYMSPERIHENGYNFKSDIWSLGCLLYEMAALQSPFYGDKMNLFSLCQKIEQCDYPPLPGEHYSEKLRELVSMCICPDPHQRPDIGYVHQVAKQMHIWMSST
Sequence of Mast/stem cell growth factor receptor Kit (Homo sapiens) (P10721 whole entry): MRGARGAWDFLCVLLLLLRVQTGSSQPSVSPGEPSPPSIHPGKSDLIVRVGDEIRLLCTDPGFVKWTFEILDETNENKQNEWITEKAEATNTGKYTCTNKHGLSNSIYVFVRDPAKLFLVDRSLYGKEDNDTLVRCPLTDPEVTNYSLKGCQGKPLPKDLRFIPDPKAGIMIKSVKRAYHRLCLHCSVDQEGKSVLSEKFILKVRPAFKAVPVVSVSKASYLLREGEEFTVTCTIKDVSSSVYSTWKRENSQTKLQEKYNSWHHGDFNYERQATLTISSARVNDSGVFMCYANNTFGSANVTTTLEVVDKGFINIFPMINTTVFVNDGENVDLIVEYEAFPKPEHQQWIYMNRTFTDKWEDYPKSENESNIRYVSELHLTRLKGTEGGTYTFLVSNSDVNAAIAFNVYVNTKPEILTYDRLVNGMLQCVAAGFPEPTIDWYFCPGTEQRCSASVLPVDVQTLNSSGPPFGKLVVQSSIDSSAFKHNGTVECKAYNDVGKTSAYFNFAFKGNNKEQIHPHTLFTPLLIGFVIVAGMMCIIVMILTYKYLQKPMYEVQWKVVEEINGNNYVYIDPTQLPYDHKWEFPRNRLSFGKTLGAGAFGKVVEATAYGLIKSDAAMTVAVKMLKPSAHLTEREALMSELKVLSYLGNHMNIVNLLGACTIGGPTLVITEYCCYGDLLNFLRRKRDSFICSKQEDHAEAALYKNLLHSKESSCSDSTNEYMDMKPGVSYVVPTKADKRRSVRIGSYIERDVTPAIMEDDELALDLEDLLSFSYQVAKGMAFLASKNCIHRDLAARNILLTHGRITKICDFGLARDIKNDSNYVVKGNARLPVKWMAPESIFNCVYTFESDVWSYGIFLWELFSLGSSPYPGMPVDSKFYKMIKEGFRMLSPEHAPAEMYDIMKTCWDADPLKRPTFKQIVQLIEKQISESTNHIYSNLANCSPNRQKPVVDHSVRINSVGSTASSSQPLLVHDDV

What is called residual activity is the signal under treatment as a percentage of the control signal. Take `CC(=O)O/N=C1\C(=C2\C(=O)Nc3cc(Br)ccc32)Nc2ccccc21`: the residual activity in assay [1] is 97%; in [2], 32%; in [3], 22%; in assay [4], 8%; in assay [5], 96%; in assay [6], 94%. Moreover, the residual activity in assay [7] was 105%; in [8] it was 84%; in assay [9], 84%; in [10], 36%; in assay [11], 108% (inactive); in [12], 110%. In addition, the residual activity in [13] is 98% (inactive); in assay [14] it was 111% (inactive); in assay [15] it was 90%; in assay [16], 80%; in assay [17], 104%; in [18], 100%.
Regarding `O=C1NC(=O)/C(=C/c2ccc3c(c2)OC(F)(F)O3)S1`, the residual activity in assay [1] was 116%; in assay [2], 102%; in assay [3] it was 91%; in assay [4], 106%; in [19], 85% (inactive); in assay [20] it was 104%. Also, the residual activity in assay [5] amounted to 82%; in assay [6] it was 90%; in assay [7], 106%; in assay [8], 104%; in assay [9], 73%; in assay [10], 35%. Also, the residual activity is 84% (inactive) in assay [11]; 93% in assay [12]; 100% (inactive) in assay [13]; 97% (inactive) in assay [14]; 107% in [15]; 84% in assay [16]. The residual activity in assay [17] was found to be 104%; in assay [18], 76%.
Consider `NC(=O)c1ccc2[nH]c(-c3ccc(Oc4ccc(Cl)cc4)cc3)nc2c1`, for which the residual activity is 106% in assay [1]; 90% in [2]; 108% in assay [3]; 92% in assay [4]; 89% (inactive) in assay [19]; 140% in [20]. Besides, the residual activity turned out to be 123% in assay [5]; 96% in [6]; 113% in [7]; 110% in assay [8]; 92% in assay [9]; 90% in assay [10]. Also, the residual activity in assay [11] was 117% (inactive); in [12] it was 113%; in assay [13], 102% (inactive); in [14] it was 104% (inactive); in assay [15], 88%; in assay [16] it was 59%. For the same compound, the residual activity in assay [17] is 111%; in [18], 82%.
Consider `CC(C)n1cnc2c(NCc3ccccc3)nc(NCCCO)nc21`, for which the residual activity was 111% in [1]; 98% in [2]; 100% in assay [3]; 86% in [4]; 108% (inactive) in assay [19]; 98% in [20]. The residual activity was 109% in [5]; 114% in [6]; 116% in assay [7]; 104% in assay [8]; 105% in assay [9]; 100% in [10]. The residual activity in assay [11] was 107% (inactive); in assay [12], 115%; in assay [13], 101% (inactive); in assay [14], 95% (inactive); in [15], 95%; in assay [16], 86%. Also, the residual activity in assay [17] turned out to be 106%; in assay [18] it was 100%.
As to `CCN(CC)CCCCN1c2ccccc2Oc2ccc(Cl)cc21`, the residual activity in [1] was 121%; in [2] it was 107%; in [3], 81%; in [4] it was 109%; in assay [19], 104% (inactive); in assay [20], 131%. For the same compound, the residual activity in [5] stood at 110%; in assay [6] it was 110%; in assay [7], 70%; in assay [8], 98%; in [9], 79%; in [10] it was 90%. For the same compound, the residual activity in assay [11] is 106% (inactive); in [12], 113%; in [13] it was 116% (inactive); in [14], 115% (inactive); in assay [15], 113%; in [16] it was 96%. Also, the residual activity amounted to 117% in assay [17] and 120% in [18].
Take `C[C@@H](N)[C@H]1CC[C@H](C(=O)Nc2ccncc2)CC1`: the residual activity in [1] is 107%; in assay [2], 106%; in assay [3], 100%; in [4], 103%; in assay [19], 96% (inactive); in [5], 105%. The residual activity in assay [6] is 99%; in assay [7], 109%; in assay [8] it was 117%; in [9], 101%; in [10], 71%; in assay [11], 106% (inactive). For the same compound, the residual activity in assay [12] was 107%; in [13], 111% (inactive); in [14] it was 112% (inactive); in assay [15], 100%; in assay [16], 101%; in [17], 106%. In addition, the residual activity in assay [18] stood at 104%.
Take `Cc1nc2cc3nc(-c4cccs4)cnc3cc2n1C`: the residual activity in [1] is 80%; in assay [2] it was 13%; in [3], 78%; in assay [4], 86%; in assay [5], 105%; in assay [6], 107%. The residual activity in [7] was 80%; in [8], 84%; in [9], 98%; in assay [10], 112%; in assay [11], 104% (inactive); in assay [12], 112%. The residual activity in assay [13] is 102% (inactive); in assay [14] it was 107% (inactive); in assay [15], 104%; in assay [16] it was 95%; in assay [17], 99%; in assay [18] it was 86%.
Consider `CCOc1cc2ncnc(Nc3cccc(Br)c3)c2cc1OCC`, for which the residual activity in assay [1] was 108%; in assay [2], 101%; in [3], 53%; in assay [4], 14%; in assay [5], 110%; in assay [6], 106%. The residual activity in [7] is 94%; in [8] it was 100%; in [9] it was 109%; in assay [10], 54%; in assay [11] it was 112% (inactive); in assay [12], 125%. For the same compound, the residual activity is 102% (inactive) in [13]; 101% (inactive) in assay [14]; 78% in assay [15]; 34% in assay [16]; 102% in assay [17]; 75% in [18].
As to `N#C/C(=C(\N)Sc1ccc(N)cc1)c1ccccc1C(F)(F)F`, the residual activity amounted to 115% in [1]; 105% in assay [2]; 125% in [3]; 91% in assay [4]; 87% in [5]; 63% in [6]. For the same compound, the residual activity in assay [7] is 118%; in assay [8], 79%; in assay [9], 68%; in [10] it was 56%; in assay [11] it was 113% (inactive); in assay [12], 112%. Also, the residual activity in [13] is 101% (inactive); in [14], 90% (inactive); in [15], 87%; in [16] it was 95%; in assay [17], 99%; in assay [18], 98%.
As for `O=C1NC(=O)c2c1c1c3ccccc3[nH]c1c1[nH]c3cc(Br)ccc3c21`, the residual activity in assay [1] worked out at 107%; in assay [2] it was 94%; in assay [3], 117%; in assay [4], 93%; in assay [5] it was 117%; in [6], 106%. Besides, the residual activity in assay [7] is 76%; in assay [8], 113%; in assay [9], 92%; in [10], 52%; in assay [11] it was 121% (inactive); in assay [12] it was 117%. The residual activity is 103% (inactive) in [13]; 89% (inactive) in assay [14]; 82% in assay [15]; 93% in assay [16]; 122% in assay [17]; 106% in [18].
As to `CNc1cc2c(Nc3cccc(Br)c3)ncnc2cn1`, the residual activity in [1] came out at 110%; in assay [2], 106%; in [3], 86%; in assay [4], 78%; in assay [5], 105%; in assay [6], 104%. The residual activity was 100% in [7]; 107% in assay [8]; 126% in [9]; 145% in [10]; 94% (inactive) in [11]; 108% in [12]. In addition, the residual activity in [13] is 94% (inactive); in [14], 95% (inactive); in [15], 87%; in assay [16], 45%; in assay [17] it was 111%; in assay [18], 99%.
Turning to `COc1ccc(CNc2nc(N(CCO)CCO)nc3c2ncn3C(C)C)cc1`, the residual activity is 91% in [1]; 66% in [2]; 104% in assay [3]; 82% in assay [4]; 106% (inactive) in assay [19]; 101% in [20]. In addition, the residual activity in [5] came out at 106%; in [6] it was 97%; in [7], 128%; in [8], 99%; in assay [9], 74%; in assay [10] it was 49%. In addition, the residual activity in assay [11] is 107% (inactive); in [12], 96%; in assay [13] it was 96% (inactive); in assay [14], 86% (inactive); in assay [15], 89%; in assay [16] it was 86%. Further, the figures for the residual activity in [17] and in assay [18] were 102% and 87%, respectively.
